# Test results from article PMC7862700, “An all-to-all approach to the identification of sequence-specific readers for epigenetic DNA modifications on cytosine”.
# Legend:
# Experiment in all cases: DAPPL (digital affinity profiling via proximity ligation, sequencing); 10 mM Tris-HCl pH 7.5, 50 mM NaCl, 1 mM DTT, 4% glycerol, room temperature, 30 min; GST-TFs on glutathione beads, 16-mer random dsDNA library, 0.1% formaldehyde crosslink after washing; high values mean tight binding
# Conditions in all cases: protein: recombinant; tags: N-terminal GST; dsDNA, one strand shown
# FLI1 = target: T1, FLI1 (Homo sapiens, UniProt Q01543 1-452)
# T1 sequence: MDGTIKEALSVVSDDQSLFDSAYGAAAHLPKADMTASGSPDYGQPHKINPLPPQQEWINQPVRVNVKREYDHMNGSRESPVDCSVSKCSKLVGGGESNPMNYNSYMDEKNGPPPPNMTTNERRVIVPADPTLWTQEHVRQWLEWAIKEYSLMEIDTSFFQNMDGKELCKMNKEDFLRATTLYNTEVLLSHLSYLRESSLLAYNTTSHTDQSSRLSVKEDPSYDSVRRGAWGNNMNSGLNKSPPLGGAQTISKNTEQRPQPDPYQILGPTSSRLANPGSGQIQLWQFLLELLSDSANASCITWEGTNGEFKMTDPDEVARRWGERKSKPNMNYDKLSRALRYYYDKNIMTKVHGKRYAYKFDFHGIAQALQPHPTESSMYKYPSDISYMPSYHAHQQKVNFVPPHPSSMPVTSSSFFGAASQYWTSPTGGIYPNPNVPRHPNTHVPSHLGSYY
# In short: (§1)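 Binding signal is given per hexamer as its read frequency for a factor divided by its frequency in the tag-only sample. GST-fused human transcription factors were expressed in yeast, captured on glutathione beads, barcoded with DNA and pooled with that sample, then incubated with 200 nmole of a 16-mer random double-stranded DNA library in Tris/NaCl/DTT/glycerol buffer for 30 min at room temperature. The pools were then washed, crosslinked, proximity-ligated, amplified by PCR and sequenced on an Illumina NextSeq500.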
# ELK1 = target: T2, ELK1 (Homo sapiens, UniProt P19419 1-428)
# T2 sequence: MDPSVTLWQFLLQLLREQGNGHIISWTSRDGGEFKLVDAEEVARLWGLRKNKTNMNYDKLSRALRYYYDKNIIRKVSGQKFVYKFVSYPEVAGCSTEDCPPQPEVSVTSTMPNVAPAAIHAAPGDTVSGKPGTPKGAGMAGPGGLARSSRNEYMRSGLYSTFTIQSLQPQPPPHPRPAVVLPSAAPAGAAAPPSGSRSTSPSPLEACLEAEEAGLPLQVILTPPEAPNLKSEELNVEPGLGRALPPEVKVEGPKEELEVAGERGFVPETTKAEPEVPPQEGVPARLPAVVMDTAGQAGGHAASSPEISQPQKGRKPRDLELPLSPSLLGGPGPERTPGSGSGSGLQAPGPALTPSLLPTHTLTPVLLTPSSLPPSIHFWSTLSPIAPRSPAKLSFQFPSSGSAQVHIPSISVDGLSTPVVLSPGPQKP
# In short: as §1
# GABPA = target: T3, GABPA (Homo sapiens, UniProt Q06546 1-454)
# T3 sequence: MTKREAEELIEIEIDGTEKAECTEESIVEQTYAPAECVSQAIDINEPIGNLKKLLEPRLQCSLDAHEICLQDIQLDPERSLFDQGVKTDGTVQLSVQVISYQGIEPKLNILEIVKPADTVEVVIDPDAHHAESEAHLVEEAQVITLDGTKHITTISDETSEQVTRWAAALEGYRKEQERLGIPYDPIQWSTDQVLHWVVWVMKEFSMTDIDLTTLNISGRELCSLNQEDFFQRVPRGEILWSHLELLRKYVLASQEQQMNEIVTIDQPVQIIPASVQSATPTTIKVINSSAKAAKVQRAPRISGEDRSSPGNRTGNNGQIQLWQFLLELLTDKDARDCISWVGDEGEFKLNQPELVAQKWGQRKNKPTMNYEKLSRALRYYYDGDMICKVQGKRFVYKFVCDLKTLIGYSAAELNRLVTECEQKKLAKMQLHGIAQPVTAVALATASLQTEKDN
# In short: as §1
# ERG = target: T4, ERG (Homo sapiens, UniProt P11308 1-479)
# T4 sequence: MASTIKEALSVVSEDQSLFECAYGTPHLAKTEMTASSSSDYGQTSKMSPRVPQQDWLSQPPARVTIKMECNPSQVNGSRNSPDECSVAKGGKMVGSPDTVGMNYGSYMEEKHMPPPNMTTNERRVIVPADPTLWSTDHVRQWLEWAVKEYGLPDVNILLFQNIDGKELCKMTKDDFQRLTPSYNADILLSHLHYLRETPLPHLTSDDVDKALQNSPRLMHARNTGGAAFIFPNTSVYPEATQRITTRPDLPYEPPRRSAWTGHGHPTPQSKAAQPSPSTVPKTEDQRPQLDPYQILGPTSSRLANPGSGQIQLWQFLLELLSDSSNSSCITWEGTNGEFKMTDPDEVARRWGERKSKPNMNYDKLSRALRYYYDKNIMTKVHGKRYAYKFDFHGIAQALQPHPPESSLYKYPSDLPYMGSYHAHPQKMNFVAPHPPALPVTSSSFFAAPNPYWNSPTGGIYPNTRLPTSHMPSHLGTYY
# In short: as §1
# ELF1 = ELF1 (Homo sapiens, UniProt P32519 1-619)
# In short: as §1
# EHF = target: T5, EHF (Homo sapiens, UniProt Q9NZC4 1-300)
# T5 sequence: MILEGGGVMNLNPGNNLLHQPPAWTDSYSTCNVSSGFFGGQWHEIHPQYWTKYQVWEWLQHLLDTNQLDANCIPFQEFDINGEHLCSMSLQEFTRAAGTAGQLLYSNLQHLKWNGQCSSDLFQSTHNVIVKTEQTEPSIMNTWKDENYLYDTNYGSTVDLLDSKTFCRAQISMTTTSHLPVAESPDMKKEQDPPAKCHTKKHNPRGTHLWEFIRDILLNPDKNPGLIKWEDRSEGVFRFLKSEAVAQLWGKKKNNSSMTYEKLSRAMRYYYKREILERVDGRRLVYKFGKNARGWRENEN
# In short: as §1
# SPI1 = SPI1 (Homo sapiens, UniProt P17947 1-270)
# In short: as §1
# SPIB = SPIB (Homo sapiens, UniProt Q01892 1-262)
# In short: as §1
# ELK3 = target: T6, ELK3 (Homo sapiens, UniProt P41970 1-407)
# T6 sequence: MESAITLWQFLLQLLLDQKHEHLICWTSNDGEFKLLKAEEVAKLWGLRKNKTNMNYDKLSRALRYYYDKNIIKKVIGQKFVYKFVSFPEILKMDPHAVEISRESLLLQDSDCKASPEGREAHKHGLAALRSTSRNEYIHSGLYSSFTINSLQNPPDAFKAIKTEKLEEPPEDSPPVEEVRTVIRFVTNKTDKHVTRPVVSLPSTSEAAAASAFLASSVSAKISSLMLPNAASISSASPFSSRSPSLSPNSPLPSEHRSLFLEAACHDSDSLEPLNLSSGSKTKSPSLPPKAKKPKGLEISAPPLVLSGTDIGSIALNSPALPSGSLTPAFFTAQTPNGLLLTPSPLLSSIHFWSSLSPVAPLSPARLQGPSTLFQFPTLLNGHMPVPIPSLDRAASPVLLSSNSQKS
# In short: as §1
# SPIB, sequence (Q01892 whole entry): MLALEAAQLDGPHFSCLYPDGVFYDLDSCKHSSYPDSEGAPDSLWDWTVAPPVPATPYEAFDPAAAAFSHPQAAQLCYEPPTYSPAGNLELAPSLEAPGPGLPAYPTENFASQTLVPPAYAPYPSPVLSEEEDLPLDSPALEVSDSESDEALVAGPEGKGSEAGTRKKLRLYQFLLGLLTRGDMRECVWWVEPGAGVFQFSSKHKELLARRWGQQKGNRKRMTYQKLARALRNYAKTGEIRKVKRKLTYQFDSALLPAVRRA
# ELF1, sequence (P32519 whole entry): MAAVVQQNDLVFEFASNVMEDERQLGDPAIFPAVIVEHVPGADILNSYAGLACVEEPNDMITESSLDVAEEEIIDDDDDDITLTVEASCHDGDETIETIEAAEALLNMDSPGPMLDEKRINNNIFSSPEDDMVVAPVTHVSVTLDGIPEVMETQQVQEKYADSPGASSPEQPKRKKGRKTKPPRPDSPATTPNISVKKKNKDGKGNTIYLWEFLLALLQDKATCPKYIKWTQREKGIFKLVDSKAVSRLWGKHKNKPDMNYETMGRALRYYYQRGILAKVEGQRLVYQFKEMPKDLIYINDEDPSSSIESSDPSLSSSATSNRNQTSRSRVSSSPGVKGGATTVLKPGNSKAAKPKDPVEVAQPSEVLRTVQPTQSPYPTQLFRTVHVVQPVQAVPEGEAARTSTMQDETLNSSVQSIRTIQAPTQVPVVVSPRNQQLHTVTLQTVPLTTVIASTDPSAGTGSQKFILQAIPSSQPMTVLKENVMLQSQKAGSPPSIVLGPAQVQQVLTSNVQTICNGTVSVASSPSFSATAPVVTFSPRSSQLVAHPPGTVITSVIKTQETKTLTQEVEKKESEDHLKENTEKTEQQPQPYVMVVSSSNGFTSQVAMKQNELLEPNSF
sequence,measurement,setting,value
ATGCAA,binding signal,FLI1,"1.32 fold enrichment (6-mer frequency, TF over GST control)"
same,binding signal,ELK1,"1.26 fold enrichment (6-mer frequency, TF over GST control)"
same,binding signal,GABPA,"1.27 fold enrichment (6-mer frequency, TF over GST control)"
same,binding signal,ERG,"1.29 fold enrichment (6-mer frequency, TF over GST control)"
same,binding signal,ELF1,"1.25 fold enrichment (6-mer frequency, TF over GST control)"
same,binding signal,EHF,"1.25 fold enrichment (6-mer frequency, TF over GST control)"
same,binding signal,SPI1,"1.2 fold enrichment (6-mer frequency, TF over GST control)"
same,binding signal,SPIB,"1.26 fold enrichment (6-mer frequency, TF over GST control)"
same,binding signal,ELK3,"1.18 fold enrichment (6-mer frequency, TF over GST control)"
